# Data reported in ChEMBL document CHEMBL3988442, “University of Dundee, Small-Polar-MMV Screening Library” (2021).
# Molecular target: AMP-activated protein kinase, AMPK (Homo sapiens) (UniProt P54646+O43741+P54619+Q9UGJ0+Q9Y478+Q13131+Q9UGI9)
# Assay: AMP-dependent Kinase enzyme assay. An in vitro enzyme assay that detects ADP turnover that is directly proportional to AMPK activity. This uses naive AMPK that is activated during the assay with MK-8722
# Type: functional
# Set-up: scale not given: direction of the effect not stated beside the values
# Details: 30 µM
row,SMILES,Percent Effect
1,CNC(=O)C(C)NC(=O)c1cc(COc2ccc(OC)cc2Cl)[nH]n1 (centres undefined),-1.41%
2,Cc1cnn(C2CCCN(C(=O)c3cc[nH]n3)C2)c1 (centres undefined),-0.778%
3,CC1CCN(c2ccc(C(=O)N3CCCC3c3nncn3C)cn2)CC1 (centres undefined),-4.84%
4,COc1ccc(C(=O)NC2CCN(c3ncccn3)CC2)cc1F,-7.58%
5,CC(C)c1nnc(CN2CC(n3cccn3)Cc3ccccc32)o1 (centres undefined),-5.15%
6,COC(=O)c1ccc(CN(C(C)C)C(C)C)o1,3.89%
7,CCCn1cc(-c2cc(C(=O)N(C)C)c3cccc(C)c3n2)cn1,7.04%
8,CC1CCN(Cc2ccccc2CNC(=O)C2CNC(=O)N2)CC1 (centres undefined),-1.18%
9,O=C(CCn1ccnc1)N1CCC(c2nnc(-c3ccccn3)o2)CC1,1.44%
10,CC(NC(=O)c1ccc(C(N)=O)cc1)c1cccc(N2CCOC2=O)c1 (centres undefined),4.89%
11,CC(C)n1cnnc1CN(C)C(=O)c1cc(COc2ccccc2)[nH]n1,0%
12,COCCC(=O)NCCc1nc2cc(-c3ccc(OC)cc3)ncn2n1,20%
13,Cc1nc(CNCc2ccc(OC34CCCN(CC3)C4)cc2)n[nH]1 (centres undefined),-5.44%
14,CCn1c(C2CCN(C(=O)c3ccc4cc[nH]c4c3)CC2)n[nH]c1=O,-10.8%
15,CN(CCNC(=O)Nc1ccn(C)n1)Cc1ccc(F)cc1,3.18%
16,COc1ccnc(CNc2nc(C)nc(C)c2C)c1,-6.37%
17,COc1ccc(C)nc1NC(=O)CCc1c(C)nn(C)c1C,-7.06%
18,CC(C)NC(=O)c1nc(Cn2c(C(F)(F)F)nc3ccccc32)no1,6.13%
19,COCc1ncc(CN2CCC3(CCNCC3)CC2)cn1,-3.83%
